The source of these data is ChEMBL document CHEMBL4513216, “Probing the Open Global Health Chemical Diversity Library for Multistage-Active Starting Points for Next-Generation Antimalarials” (ACS Infect Dis, 2020).

The structures appear in SMILES notation. The campaign covered roughly 68,000 compounds. About 2,700 (4%) showed an effect of 50% or more. The list comes from a sample in which strong results are over-represented; it also holds similar structures and randomly drawn compounds.

This experiment has as its system Plasmodium berghei. Nature of the experiment: Screen against P. berghei liver stage (PbLuc), transformed with Luciferase, at 2uM. The class given is functional, HepG2. As to conditions: tested at 2 uM.
As to `OC(COCc1ccco1)CSc1nnc2ccccn12` (stereo not given), the INHIBITION was 76.82%.

Take `CC(C)(C)c1nc(CN2CCc3onc(-c4cccc(F)c4)c3C2)no1`: the INHIBITION turned out to be -7.68%.

Take `Cc1ncc(-c2ccnc(NCCO)n2)c(C2CCCCC2)n1`: the INHIBITION came out at -38.58%.

For the molecule `Cc1nn(C)c(C)c1C(=O)NN1CCOCC1`, the INHIBITION amounted to 27.88%.

Regarding `c1ccc(Cc2noc(CN3CCc4cncnc4C3)n2)cc1`, the INHIBITION is recorded as 56.02%.

`CC(C)(C#N)CCCS(=O)(=O)c1nccn1-c1cccc(F)c1`: the INHIBITION is recorded as 19.33%.

For `COc1ccccc1C(=O)N(C)Cc1nnc2ccccn12`, the INHIBITION was 40.82%.

On to `COc1ccc(C2CCCN2C(=O)NCCn2ccnc2)cc1` (stereo not given), for which the INHIBITION worked out at 26.61%.

With `Cc1nc(COCc2cnc3n2CCN(CC2CCC2)C3C)cs1` (stereo not given), the INHIBITION is on record as 25.35%.

`Cc1ccc(C(=O)NC2CCN(C(=O)Nc3ccccn3)CC2)o1`: the INHIBITION was determined as 20.11%.

For the molecule `COc1ccc(CNCc2ccnc(N3CCOCC3)c2)cc1OC`, the INHIBITION was found to be 62.13%.

Regarding `CCOc1ccc(C(=O)N2CCCC2c2cnn(C)c2)cn1` (stereo not given), the INHIBITION is on record as -1.02%.

For `CCN(CC1CCOCC1)C(=O)C1CC(=O)N(Cc2cccnc2)C1` (stereo not given), the INHIBITION is listed as 10.83%.

As for `CCc1nnc(C2Cc3ccccc3CN2Cc2cc(C)no2)o1` (stereo not given), the INHIBITION was found to be 56.89%.

Regarding `CC(C)N(Cc1ccccn1)C(=O)CCOc1cccc(F)c1`, the INHIBITION came to 5.43%.

Regarding `CCNC(=O)CN1CCCC(c2ccc(C(=O)O)cc2)C1` (stereo not given), the INHIBITION is on record as 2.06%.

Regarding `CC(=O)N1CCC(c2cccc(-c3cccc(C(=O)O)c3)n2)CC1`, the INHIBITION is listed as 23.7%.

Take `Cc1noc(C)c1CCC(=O)NC(C)c1nnc2n1CCC2` (stereo not given): the INHIBITION is listed as 20.31%.

On to `Cc1nccn1CC1CCN(C(=O)c2ccccc2)CC1`, for which the INHIBITION was found to be -78.75%.

For `Cc1ccc(-c2noc(CN3CCCC(Cn4cncn4)C3)n2)cc1` (stereo not given), the INHIBITION was -35.33%.

Regarding `CN(Cc1ccc(Cl)s1)C(=O)COc1cccc(C(N)=O)c1`, the INHIBITION is on record as 34.61%.

On to `O=C(NC1CC1)[C@@H]1CCO[C@@H]2CCN(Cc3ccco3)C[C@H]21`, for which the INHIBITION was found to be 46.73%.

`Cc1ccsc1CN(C)C(=O)Cn1nc(-c2ccc(F)cc2)oc1=O`: the INHIBITION was 51.99%.

For `c1cc(CN2CCC3(CCOCC3COCC3CC3)CC2)co1` (stereo not given), the INHIBITION is reported as 39.18%.

In the case of `O=C(NCCCN1CCOCC1)c1cc(-c2ccccc2)[nH]n1`, the INHIBITION is -55.91%.

`CN1CCN([C@@H]2CN(C(=O)c3cc4cccc(F)c4[nH]3)C[C@H]2O)CC1`: the INHIBITION is -17.65%.

`COc1ccc(C2=Nn3c(CN)nnc3-c3ccccc3C2)cc1`: the INHIBITION is recorded as 42.64%.

In the case of `Cc1cc(N2CCOC(C)(C(=O)N(C)C)C2)ncn1` (stereo not given), the INHIBITION came to 58.29%.

For the molecule `CCn1c(C)nnc1SCCNC(=O)c1cnc(N(C)C)nc1C`, the INHIBITION is given as -41.73%.

For the molecule `COCCN1CCC(CNC(=O)C2(c3ccc(Br)cc3)CCCC2)C1` (stereo not given), the INHIBITION worked out at 66.2%.

`COc1cccc(OCCc2nc3c(cc2C(N)=O)CCC3)c1`: the INHIBITION is listed as 23.18%.

In the case of `Cc1nc(NC(=O)c2nn(-c3ccc(F)cc3C)cc2O)n[nH]1`, the INHIBITION came out at 2.82%.

For `CC(C)(O)CCc1cccc(C(=O)N2CCC[C@H]2C(N)=O)c1`, the INHIBITION is 6.26%.

On to `CC(=O)N1CC2(CCN(C(=O)c3ccoc3)C2)C1`, for which the INHIBITION turned out to be 67.62%.

In the case of `Cc1nn(C)cc1Cn1c(=O)cnc2ccccc21`, the INHIBITION is given as 2.82%.

In the case of `O=C(NC1CC1)[C@H]1C[C@@H]2CCN(Cc3ccc4c(c3)OCO4)C[C@@H]2O1`, the INHIBITION was found to be 14%.

Take `Cc1ccc(CN2CCC(NC(=O)c3scnc3C)CC2)cc1`: the INHIBITION was -21.72%.

As for `O=C1CC[C@@H]2[C@@H](CCN2C(=O)c2ccsc2)N1Cc1ccncc1`, the INHIBITION is on record as 37.48%.

As to `O=C(COCCOc1ccccc1)N1CCCC(n2ccnc2)C1` (stereo not given), the INHIBITION is given as 29.12%.

On to `Cc1nc(N2CCCC2C(=O)NC(C)(C)CO)nc2ccccc12` (stereo not given), for which the INHIBITION was found to be 26.49%.

`Cc1[nH]ccc1C(=O)N(C)C1CC(=O)N(Cc2ccccc2)C1=O` (stereo not given): the INHIBITION is on record as 30.59%.

Regarding `O=C(CO)N1CCCC2(CCC(=O)N(CC3CC3)C2)C1` (stereo not given), the INHIBITION was found to be 62.38%.

With `Cc1cnc(CNC(=O)[C@@]23CCO[C@@H]2CCNC3)cn1`, the INHIBITION turned out to be 62.6%.

`O=C(CCN1CCOCC1)N1CCC(Cc2ccc(CO)cc2)C1` (stereo not given): the INHIBITION is given as -11.66%.

Regarding `COc1ccc(N2CCC(NC(=O)c3ccc(C#N)cc3)CC2)cc1`, the INHIBITION was 45.62%.

On to `CC(C)(C)CC(=O)N1CC[C@H]2CC(=O)N(CCc3c[nH]cn3)CC[C@H]2C1`, for which the INHIBITION came out at 17.31%.

In the case of `Cc1cnc2c(S(=O)(=O)N(C)C3CCS(=O)(=O)C3)cccc2c1` (stereo not given), the INHIBITION is recorded as 47.87%.

Regarding `CC(SCCC(=O)NC(N)=O)c1cccc(F)c1` (stereo not given), the INHIBITION is 4.07%.

For `COc1cccc(CN2CCCC2c2ccc[nH]2)c1` (stereo not given), the INHIBITION came out at 68.02%.

Take `CCc1nc(CN2CCCN(C(=O)c3cnc(C)cn3)CC2)cs1`: the INHIBITION was -12.19%.

As for `CCn1cc(S(=O)(=O)NCC(OC)c2cccc(Cl)c2)cn1` (stereo not given), the INHIBITION is 31.78%.

In the case of `CC(NC(=O)NCCCn1cccn1)c1cccnc1` (stereo not given), the INHIBITION was -8.05%.

With `CN1[C@@H](C(=O)NCC2CC2)C[C@@H]2CN(Cc3ccoc3)C[C@@H]21`, the INHIBITION came out at 40.83%.

As to `Cc1ccc2nc(CSCC(=O)Nc3nnc(C(C)C)s3)cc(=O)n2c1`, the INHIBITION is -3.16%.

`Cc1cc(C)n(C2CCCN(C(=O)c3ccn(C)c(=O)c3)C2)n1` (stereo not given): the INHIBITION is -42.24%.
